Cycloheximide cs: Cycloheximide Counterscreen for Small Molecule Inhibitors of Shiga Toxin; hit rate 12% among 300,000; cell reporter, cycloheximide protein synthesis inhibition counterscreen; max response, %; in the data active = max response mostly above about 13%, no sharp cut-off; inactive = mostly below about 14%; also: read at 38.3 µM for the half of the compounds with a filed dose; 0% is about no effect
NS1 inh: qHTS Assay for Inhibitors of Influenza NS1 Protein Function. hit rate 0.4% among 270,000. Potency, µM (top dose mostly 46.1 µM), for inactives: at the highest dose activity, positive = more growth. AID 2326, 2010; calls by dose curve; also: potency is read from the fitted curve at half-maximal effect; actives are rising curves; nearly all actives have a fitted effect of over 50% in size
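Compounds were scored for reversing the slow growth caused by influenza A NS1 in S. cerevisiae, measured by optical density at 600 nm. Assay medium contained 2% galactose at pH 6.0; NS1-free yeast of the same strain were the positive control.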
Pf growth 96h: Primary qHTS for delayed death inhibitors of the malarial parasite plastid, 96 hour incubation | P. falciparum luciferase reporter growth, 96 h | hit rate 6.9% among 320,000 | Potency, µM (doses to about 28.7 µM), for the others: at the top dose activity change, negative = inhibition, most hits filed as inhibitors; also: potency is read from the fitted curve at half-maximal effect; % is scaled to controls: 0 for no effect and ±100 for the full control effect
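96 h incubation, 37 C, 5% CO2, of luciferase-reporter P. falciparum-infected RBCs (2% hematocrit, 0.05% parasitemia final) with test compounds; endpoint luminescence.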
Pf growth 48h: Primary qHTS for delayed death inhibitors of the malarial parasite plastid, 48 hour incubation | hit rate 5.9% among 310,000 | P. falciparum luciferase growth in erythrocytes, 48 h | AID 504832, 2011 | Potency, µM (titrated, usually from 28.7 µM), inactives show at the highest dose activity change, negative = inhibition, usual class: inhibitors; also: potency is read from the fitted curve at half-maximal effect; % is scaled to controls: 0 for no effect and ±100 for the full control effect
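First compound was added to culture medium, then infected red cells at 0.1% parasitemia and 2% hematocrit (final). After incubation at 37 C under 5% CO2, luciferase detection reagent was dispensed and light output recorded.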
Shiga toxin inh: A qHTS for Small Molecule Inhibitors of Shiga Toxin. Vero cells, Shiga toxin protein synthesis inhibition reporter. hit rate 9.2% among 290,000. inhibition, % at 38.7 µM. AID 2315, 2010; in the data active = inhibition mostly above about 28%, no sharp cut-off; inactive = mostly below about 43%; also: 0% is about no effect
* marks the source's active call; other numbers are inactive results; [ ] = remark or other dose. An excerpt weighted towards active compounds, which were near 21% of everything screened. Unless noted, calls follow the shape of the dose curve; as a rule, active = well fitted inhibition curve with a large enough effect; inconclusive = small, poorly fitted or top-dose-only effect, or another doubt; inactive = no such curve, though single readings can be large or run the other way.

COc1ccccc1-c1nnc(SCC(=O)Nc2ccc(S(N)(=O)=O)cc2)n1N was read as Cycloheximide cs -3.2, NS1 inh 6.2%, Pf growth 96h 11.5%, Pf growth 48h 9.4% and Shiga toxin inh -9.2.
For Cc1cc(C(=O)NNC(=S)Nc2ccccc2)nn1C the results were Cycloheximide cs 14.0, NS1 inh 2.6%, Pf growth 96h 86.7%, Pf growth 48h 75.1% and Shiga toxin inh 61.2*.
For CC(=O)Cc1nsc(Nc2ccc(F)cc2)n1 the results were Cycloheximide cs 22.3, Pf growth 96h 10.4µM*, Pf growth 48h 2.0% and Shiga toxin inh 65.1*.
Nc1c(C(=O)c2ccccc2)oc2ccc(Br)cc12 was read as Cycloheximide cs 27.7*, NS1 inh -7.9%, Pf growth 96h inconclusive, Pf growth 48h 158.9% and Shiga toxin inh 82.9*.
N#CC1(NC(=O)COC(=O)c2ccccc2[N+](=O)[O-])CCCCC1 was read as Pf growth 96h -15.2% and Pf growth 48h 31.8%.
CCc1ccc(S(=O)(=O)Nc2ccc(-c3nc4cccnc4s3)cc2)s1 was read as Cycloheximide cs 35.7*, NS1 inh 1.1%, Pf growth 96h 149.2%, Pf growth 48h 94.8% and Shiga toxin inh 59.9*.
For Cc1ccc(C(C)(C)NC(=O)C2CCC(=O)N(C3CCCCCC3)C2)cc1 (configuration not stated) the results were Cycloheximide cs 42.0*, NS1 inh -1.3%, Pf growth 96h 12.5%, Pf growth 48h -1.3% and Shiga toxin inh 86.3*.
For O=C(/C=C/c1ccc[nH]1)c1ccc(F)cc1 the results were Cycloheximide cs 31.9*, NS1 inh 9.5%, Pf growth 96h inconclusive, Pf growth 48h 9.9% and Shiga toxin inh 72.1*.
O=C(N/N=C/c1cccs1)c1cccc2cc[nH]c12 was read as Cycloheximide cs -2.0, NS1 inh 16.1%, Pf growth 96h 0.0%, Pf growth 48h inconclusive and Shiga toxin inh 15.3.
Screening Cc1cc(C)cc(NC(=O)CSc2ccc(-c3ccccn3)nn2)c1 returned Cycloheximide cs 9.9, NS1 inh -7.3%, Pf growth 96h inconclusive, Pf growth 48h inconclusive and Shiga toxin inh -4.1.
CC(=O)Nc1ccc(C2=NNC(=NCC3CCCO3)SC2)cc1 (configuration not stated) was read as Cycloheximide cs -0.8, NS1 inh 14.0%, Pf growth 96h -45.2%, Pf growth 48h 2.9% and Shiga toxin inh 59.8.
Screening COc1ccccc1-c1cc(C(=O)NC(C)C)no1 returned Cycloheximide cs 33.9*, NS1 inh -31.3%, Pf growth 96h 39.0%, Pf growth 48h 118.6% and Shiga toxin inh 83.0*.
`COc1ccc(CNC(=O)CCC2N=C3c4ccccc4N=C(SCC(=O)NCC4CCCO4)N3C2=O)cc1` (configuration not stated) gave Cycloheximide cs -1.4, NS1 inh 5.0%, Pf growth 96h 13.1µM*, Pf growth 48h inconclusive and Shiga toxin inh -1.4.
Screening Cc1cc(C)nc(CCNC(=O)c2cc(COc3c(C)cccc3C)on2)n1 returned Cycloheximide cs 16.1*, NS1 inh -15.8%, Pf growth 96h 0.5%, Pf growth 48h -3.5% and Shiga toxin inh -18.3.
`COc1ccc(Br)cc1CNC(=O)Cc1cccs1` gave Cycloheximide cs 20.8*, NS1 inh -4.7%, Pf growth 96h -14.3%, Pf growth 48h 10.8% and Shiga toxin inh 5.6.
Screening COc1ccc(NC2SC(=O)N(C)C2=O)cc1 (configuration not stated) returned Cycloheximide cs 9.0, NS1 inh -36.0%, Pf growth 96h 22.8%, Pf growth 48h 15.2% and Shiga toxin inh 49.4*.
Screening CC1Cc2cc(S(=O)(=O)N3CCC(C(=O)N4CCN(c5ccccc5F)CC4)CC3)ccc2N1C(=O)C1CC1 (configuration not stated) returned Cycloheximide cs -1.6, NS1 inh 8.2%, Pf growth 96h 6.7%, Pf growth 48h inconclusive and Shiga toxin inh -2.0.
For CC(C)c1ccc(N(CC(=O)NCc2ccc(F)cc2)C(=O)c2csnn2)cc1 the results were Cycloheximide cs -1.2, NS1 inh 2.4%, Pf growth 96h 18.5%, Pf growth 48h -15.4% and Shiga toxin inh 2.7.
Screening CC(Oc1ccc(Br)cc1)C(=O)Nc1nc(-c2ccccn2)cs1 (configuration not stated) returned Cycloheximide cs -3.0, NS1 inh -104.9%, Pf growth 96h 3.7µM*, Pf growth 48h 7.38µM* and Shiga toxin inh 6.3.
Screening Cc1ccc(-n2ncc3c(NCc4cccnc4)ncnc32)cc1C returned Cycloheximide cs 45.2*, NS1 inh -20.8%, Pf growth 96h 59.9%, Pf growth 48h 118.0% and Shiga toxin inh 115.1*.
For COc1ccc(NC(=O)C2CCC(CNS(=O)(=O)c3cccs3)CC2)cc1 (configuration not stated) the results were Cycloheximide cs 4.0, Pf growth 96h 13.1µM*, Pf growth 48h 4.3% and Shiga toxin inh 8.7.
Cc1ccc(CN(C(=O)c2csnn2)C(C(=O)NC2CCCC2)c2cccnc2)cc1 (configuration not stated) was read as Cycloheximide cs -9.8, NS1 inh -1.4%, Pf growth 96h 60.1%, Pf growth 48h -13.6% and Shiga toxin inh -4.2.
O=C(O)c1cc(N=Nc2ccc(-c3ccc(N=Nc4ccc(O)c(C(=O)O)c4)cc3)cc2)ccc1O was read as Cycloheximide cs 12.2 and Shiga toxin inh 26.4*.
`COC(=O)c1cccc(Nc2ncnc3sccc23)c1` gave Cycloheximide cs 11.8, Pf growth 96h 68.5%, Pf growth 48h 12.6% and Shiga toxin inh 33.5.
Screening CSc1ccccc1OCc1cc(C(=O)NCc2csc(C(C)C)n2)no1 returned Cycloheximide cs 16.9*, NS1 inh -4.1%, Pf growth 96h 55.2%, Pf growth 48h inconclusive and Shiga toxin inh 14.6.
Screening CC(C)CN(C(=O)/C=C/c1nc2ccccc2s1)C1CCS(=O)(=O)C1 (configuration not stated) returned Pf growth 96h 7.38µM* and Pf growth 48h inconclusive.
Screening Cc1ccc(CNC(=O)CCCCCNc2nc(=S)[nH]c3ccccc23)cc1 returned Cycloheximide cs -1.3, Pf growth 96h inconclusive, Pf growth 48h inconclusive and Shiga toxin inh -1.8.
COc1ccc(-n2c(CCC(=O)O)ccc2-c2ccccc2)cc1 was read as Cycloheximide cs 8.0, NS1 inh 4.0%, Pf growth 96h 34.0%, Pf growth 48h 17.5% and Shiga toxin inh 17.5.
Screening O=S(=O)(NCc1ccccc1)c1ccc(Br)c2nsnc12 returned Cycloheximide cs 5.3, NS1 inh -4.3%, Pf growth 96h 0.4%, Pf growth 48h -17.3% and Shiga toxin inh 7.1.
`O=C1C(Cc2ccccc2)C(c2ccccc2)N1c1ccccc1` (configuration not stated) gave Cycloheximide cs -3.5, NS1 inh 11.8%, Pf growth 96h 10.4µM*, Pf growth 48h inconclusive and Shiga toxin inh -16.8.
Screening O=C(/C=C/c1cc(Br)ccc1F)Nc1cccnc1 returned Cycloheximide cs 25.8*, NS1 inh -42.8%, Pf growth 96h 20.4%, Pf growth 48h 2.7% and Shiga toxin inh 38.9*.
